# Experimental data published in PubChem BioAssay AID1745845 (National Center for Advancing Translational Sciences (NCATS), 2022).
# Several values for one entry are separate records, joined by “and”; a condition that tells them apart may be missing. Equal entries are not always repeated. Among all 360,000 compounds or so, about 2,600 (0.72%) were called active. Not shown: some 5% with an inconclusive outcome. Shown is part of a subset that was picked to be rich in actives. A number with no mark means an inactive call. The call rests on the fitted dose curve; in most records, active means well fitted inhibition curve with a large enough effect; inconclusive means small, poorly fitted or top-dose-only effect; inactive means no such curve, though single readings can be large or run the other way.
# Experiment: Primary qHTS for Inhibitors of ATXN expression; further: nearly all actives have a fitted effect of over 55% in size
# Conditions: HEK-293 ATXN2-luciferase reporter, luminescence, 24 h; series mostly up to 57 µM; activity change, negative = inhibition: at the top concentration
# How it was run: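 ATXN2-luciferase reporter cells (luciferase flanked by upstream and downstream ATXN2 gene portions) were treated 24 h at 37 °C with compounds at up to 57 uM. SteadyGlo luminescence gave expression; GF-AFC fluorescence gave viability.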
# On the % scale 0 is the no-effect control and ±100 the full control effect; potency means the concentration at half of the fitted maximal effect.
Compound,"activity change, negative = inhibition",Potency
COC(=O)c1ccc2c(c1)N(CC(=O)Nc1ccc(C)c(C)c1)C(=O)c1ccccc1S2,8.78%,–
CC1=C(C(=O)N(C(C)C)C(C)C)CC(CC(=O)NCCCCc2ccccc2)C(=O)N1CCC1=CCCCC1 (configuration not stated),-11.7%,–
CC(C)(c1ccccc1)c1ccc(OCCN2CCCC2)cc1,-18.9%,–
COc1ccc(CCNS(=O)(=O)c2cccc3cccnc23)cc1OC,1.2%,–
Cc1ccc2[nH]c(=O)c(CN(CC3COCCO3)C(=O)Nc3ccccc3C)cc2c1 (configuration not stated),-15.9%,–
CCOC(=O)[C@]12CCCC=C1N(Cc1cccc3ccccc13)C(=O)[C@H](CC(=O)NCC13CC4CC(CC(C4)C1)C3)C2,-16.8%,–
CCOc1ccccc1CNC(=O)c1ccc(-n2c(C)cc3c2CCC(C)C3)cc1 (configuration not stated),0%,–
CCC(CC)C(=O)N1CCc2cc(OC)c(OC)cc2C1COc1ccc(F)cc1 (configuration not stated),-18.3%,–
COc1cc(C(CCN2CCN(c3ccccc3)CC2)c2c(OC)cc(OC)c3ccc(=O)oc23)cc(OC)c1OC (configuration not stated),-2.17%,–
CC(=O)N(CN1C(=O)C2CC=CCC2C1=O)c1cccc(Cl)c1 (configuration not stated),-7%,–
COc1ccccc1CNC(=O)CS(=O)(=O)c1cccc2nsnc12,14.6%,–
C=CCC[C@@H](CCCCC)OC(=O)/C=C/[C@@H](O)[C@H](O)C[C@H](O)CC=C,-13.5%,–
CC(C)(C)c1cc(C(=O)O)c(NC(=O)Nc2ccc3[nH]ncc3c2)s1,-0.034%,–
Fc1ccc2[nH]c3c(N4CCN(Cc5ccc6c(c5)OCO6)CC4)ncnc3c2c1,–,14.1 µM (active)
COc1cc(Nc2ncc(F)c(Nc3ccc4c(n3)NC(=O)C(C)(C)O4)n2)cc(OC)c1OC,25.8%,–
O=C(Nc1cccc2cccnc12)c1cccc2c(Br)cccc12,8.25%,–
Cc1nnc(C(=O)NC(C)(C)c2nc(C(=O)NCc3ccc(F)cc3)c(O)c(=O)n2C)o1,3.13%,–
CCc1ccc(NC(=O)c2sc3nc4c(cc3c2N)CN(CC)CC4)cc1,-30%,–
CSc1nc(-c2ccc(F)cc2)nc2c1Cc1c(CO)cnc(C)c1O2,0.751%,–
COc1ccccc1N1CCN(c2ncnc3onc(-c4ccc(F)cc4)c23)CC1,10.9%,–
CC(C)OC(=O)c1ccc(NCc2cc(O)ccc2O)cc1Cl,–,17.8 µM (active)
NCC[C@H](O)C(=O)N[C@@H]1C[C@H](N)[C@@H](O[C@H]2O[C@H](CN)[C@@H](O)[C@H](O)[C@@H]2O)[C@H](O)[C@@H]1O[C@H]1O[C@H](CO)[C@@H](O)[C@H](N)[C@@H]1O,0.946% [at 0.709 µM],–

Compound,"activity change, negative = inhibition",Potency
COc1ccc(-c2ccc(CN3C(CC(C)C)C(=O)N(Cc4cn(CC5CCCCC5)nn4)CCS3(=O)=O)cc2)cc1 (configuration not stated),-17.1%,–
COc1cc(OC)c2ccc(=O)oc2c1C(CCN1CCN(c2ccccc2)CC1)c1ccc2c(c1)OCO2 (configuration not stated),-17.9%,–
CC(C)(C)CC(C)(C)NCC(O)COCCOc1ccc(Br)cc1 (configuration not stated),–,22.4 µM (active)
O=C(CCN1CCN(C/C=C/c2ccccc2)CC1)Nc1ccccc1Cl,-14.6%,–
COC(=O)/C=C(/C)N,-1.98%,–
CCCCN(CC)C(=S)Nc1ccc2nc3n(c(=O)c2c1)CCCCC3,1.25%,–
O=C(NNc1c2ccccc2nc2ccccc12)c1cc2ccccc2cc1O,-18.3%,–
CCOc1cc(C=C2C(=O)N(c3ccccc3)N=C2C)cc(Cl)c1OCC(=O)OC,-6.07%,–
CCOc1ccc(NC(=O)Cn2c(C)ccc(C#N)c2=O)cc1,-0.689%,–
Cc1cccc(C(=O)NCCc2nc3ccccc3n2Cc2ccccc2Cl)c1,-3.57%,–
Cc1ccc(C(=O)Nc2cccc(C(F)(F)F)c2)cc1Nc1nc(-c2cccnc2)nc2c1cnn2C,–,24.3 µM (active)
CC(C)(C)c1ccc(S(=O)(=O)Nc2ccc(O)c(Sc3nc4ccccc4s3)c2)cc1,-25.6%,–
COc1ccc(-c2nc3ccccc3o2)cc1NC(=O)c1cc([N+](=O)[O-])ccc1N1CCOCC1,14.3%,–
CC(C)(O)C(=O)NN(C(=O)c1ccccc1)c1cccc(Br)c1,-5.23%,–
Cc1ccccc1CSc1nc(-c2ccccc2)nc2c1Cc1c(CO)cnc(C)c1O2,9.66%,–
CCC(C)Cn1c(O)cc2nn(-c3nc4ccccc4s3)c(=O)c-2c1C (configuration not stated),–,14.1 µM (active)
O=C(CC(NCc1cccnc1)C(=O)O)Nc1ccc(O)cc1 (configuration not stated),10.3%,–
CN(C)CCNC(=O)c1ccc(Cl)c2cc3ccccc3nc12,–,8.91 µM (active)
CSc1ncnc2c1ncn2CCCNCC1CCCCC1,-12.5%,–
CCOC(=O)C(NC(C)=O)C(=O)Nc1ccc(OC)cc1 (configuration not stated),-27.3% [at 11.3 µM],–
COc1cc(NC(=O)c2[nH]cnc2C(N)=O)cc(C(=O)Nc2cccc(C(F)(F)F)c2)c1,–,10 µM (active)
CC(C)(C)OC(=O)N1CCC(c2c(C(=O)Nc3ccc4c(c3)OCO4)cnn2-c2ccccc2)CC1,-3.01%,–

Compound,"activity change, negative = inhibition",Potency
N#Cc1ccccc1NC(=O)COc1c(Br)cc(Br)c2cccnc12,-35.6%,–
Cc1ccc(S(=O)(=O)N(CC(=O)N/N=C/c2ccc(F)cc2)c2cccc3cccnc23)cc1,–,inactive
CO[C@@H]1[C@@H](O)[C@H](O)[C@@H](n2c3c(Cl)cccc3c3c4c(c5c6cccc(Cl)c6[nH]c5c32)C(=O)NC4=O)O[C@@H]1CO,–,0.273 µM (active)
Cc1nnc(N2CCCC(C(=O)NCCN(C)C)C2)c2nn(-c3ccccc3)c(C)c12 (configuration not stated),-23.9%,–
CC(=O)Nc1ccc(S(=O)(=O)N(C)c2nc3ccccc3nc2Cl)cc1,-8.49%,–
CCN(CC)CCOC(=O)c1ccc(NC(=O)CNC(=O)c2ccccc2)cc1,2.24%,–
Cc1cc(NC(=O)/C=C/C(=O)N(CC(=O)NC2CCCC2)c2ccc(F)cc2)no1,-16.6%,–
CCCCN1C(=O)C(C)=C(C)C1OCCc1ccc(OC)c(OC)c1 (configuration not stated),-2.38%,–
CCCn1ccc2c(OCC(=O)NCc3ccc(F)cc3)cccc2c1=O,-5.76%,–
CCCCC[C@H](C)N1C[C@@H](COCc2ccccc2)Oc2cc(N3CC[C@@H](N(C)C)C3)ccc2S1(=O)=O,–,31.6 µM (active)
CCCCOc1ccc(CN2C(=O)C(=O)c3cc(Br)cc(C)c32)cc1OC,–,31.6 µM (active)
OC(c1ccccc1)(c1ccccc1)C1CCN(CCCOc2ccccc2)CC1,0%,–
Cc1ccc(CNC(=O)CCc2c(C)nc3c(c(C)nn3-c3ccccc3)c2C)cc1,5.92%,–
O=[N+]([O-])c1ccccc1/C=C/CN1CCCC(CO)C1 (configuration not stated),-14.6%,–
CSc1ncnc2c1ncn2CCCNCc1ccco1,-8.18%,–
CCCCC(O)(CCCC)C(=O)NN(C(=O)CCl)c1ccccc1,-25.2%,–
COCOCCn1cc(CN2CCS(=O)(=O)N(Cc3ccc(-c4ccc(OC)cc4)cc3)C(CC(C)C)C2=O)nn1 (configuration not stated),–,28.2 µM (active)
CC=CCC=CCCC(=O)[C@H]1O[C@@H]1C(N)=O,6.5%,–
CCOC(=O)C1CCN(c2csc3ccc(C)cc3c2=O)CC1,18.8%,–
CCCCN1CC(COCc2ccccc2)OCCS1(=O)=O (configuration not stated),7.62%,–
CC(C)c1ccc(S(=O)(=O)Nc2ccc(O)c(Sc3nc4ccccc4s3)c2)cc1,-19.1%,–
Cn1c(=O)[nH]c(=O)c2c1nc(NCCc1ccccc1)n2Cc1ccc(F)cc1,7.78%,–

Compound,"activity change, negative = inhibition",Potency
COc1ccc(C(C#N)=C2C=CC(=NO)c3ccccc32)cc1,34%,–
COc1cccc(NC(=O)C2CCN(c3cc(C)nc4c(-c5ccc(Cl)cc5)c(C)nn34)CC2)c1,4.91%,–
COc1ccc(C(=O)COC(=O)CCCC(=O)Nc2cc(C(F)(F)F)ccc2Cl)cc1,12%,–
Cc1cccc(NC(=O)CSc2nc3c(oc4ccccc43)c(=O)n2-c2ccc(F)cc2)c1,-13.3%,–
COc1ccc(-c2cc(NC=O)c3ncc(-c4ccccc4)n3c2)cc1OC,-24.3%,–
C/C(=N\NC(=O)Cc1ccc(Cl)cc1)c1ccccn1,–,3.16 µM (active)
CC(C)CC[n+]1ccn(C2=C([O-])c3ccccc3C(=O)/C2=N\S(=O)(=O)c2ccccc2)c1,–,31.6 µM (active)
CC(C)Cc1ccc(-c2cc3nc(NCc4cccc(Cl)c4)ccn3n2)cc1,8.54%,–
COc1cccc(CNC(=O)c2cc(=O)[nH]c3ccc(S(=O)(=O)N4CCCCC4)cc23)c1,-1.53%,–
CCc1nc2c(OCc3ccc(Cl)cc3Cl)cccn2c1N(C)C(=O)C(C)C,–,28.2 µM (active)
C[C@H]1C[C@H]2[C@@H]3CCC4=CC(=O)C=C[C@]4(C)[C@@H]3C(=O)C[C@]2(C)[C@@]1(O)C(=O)CO,-1.21%,–
CN(C)CCCN(C(=O)c1ccc(S(=O)(=O)N2CCCCCC2)cc1)c1nc2ccc(Br)cc2s1,–,31.6 µM (active)
CC(=O)N1CCCc2cc(S(=O)(=O)N3CCCC(C(=O)N4CCN(c5cccc(Cl)c5)CC4)C3)ccc21 (configuration not stated),–,28.2 µM (active)
COc1ccc(/C=C2\SC(=O)N(CCC(=O)NC3CCS(=O)(=O)C3)C2=O)cc1 (configuration not stated),24.1%,–
CC1CCCCN1S(=O)(=O)c1ccc(F)c(C(=O)Nc2ccccc2C(F)(F)F)c1 (configuration not stated),5.86%,–
O=C(Nc1nnc(-c2ccccc2F)s1)c1ccccc1F,-3.39%,–
Cc1ccnc(NC(=O)C2CCN(S(=O)(=O)c3c(C)c(C)cc(C)c3C)CC2)c1,–,7.94 µM (active)
O=C(Cc1ccc(Cl)cc1)c1ccccc1,45.8%,–
Cc1cc([N+](=O)[O-])ccc1NCc1cccc([N+](=O)[O-])c1,-16.2%,–
Cc1c(Cl)c([N+](=O)[O-])nn1Cc1ccc(C(=O)N/N=C\c2cc(Cl)ccc2O)o1,–,2.82 µM (active)
Cc1ccc(NS(=O)(=O)c2cc3c(cc2Br)NC(=O)CO3)cc1C,-9.96%,–
CCOC(=O)C/C(C)=N\Nc1ccc([N+](=O)[O-])cc1[N+](=O)[O-],0%,–

Compound,"activity change, negative = inhibition",Potency
C[C@@H]1C[C@@H]2O[C@H]2/C=C\C=C\C(=O)Cc2c(Cl)c(O)cc(O)c2C(=O)O1,–,4.74 µM (active)
O=C(Nc1ccc(O)c(-c2nc3ccccc3o2)c1)c1ccc(-c2cccc(Cl)c2)o1,-8.53%,–
CC[C@H]1CN2CCc3cc(OC)c(OC)cc3[C@@H]2C[C@@H]1C[C@H]1NCCc2cc(OC)c(OC)cc21,–,1.41 µM (active) and 112 nM (active)
CSCCC(c1nnnn1Cc1ccccc1)N1CCN(C/C=C/c2ccccc2)CC1 (configuration not stated),-23.7%,–
COC(CCN(C)C)(c1ccccc1)c1ccccc1,6.23%,–
CO[C@H]1C[C@@H]2CC[C@@H](C)[C@@](O)(O2)C(=O)C(=O)N2CCCC[C@@H]2C(=O)O[C@H]([C@@H](C)C[C@@H]2CC[C@H](O)[C@H](OC)C2)CC(=O)[C@H](C)C=C(C)[C@@H](O)[C@@H](OC)C(=O)[C@H](C)C[C@H](C)C=CC=CC=C1C,0.805%,–
COc1ccccc1CNC(=O)c1ccccc1NC(=O)c1nsc2ccccc12,16.5%,–
Cc1cc(NC(=O)CCC(=O)N(c2cccc(F)c2)C(C(=O)NC2CCCC2)c2ccncc2)no1 (configuration not stated),-5.11%,–
Cc1ccc(/C=N/NC(=O)C2=NNC(c3ccccc3)(c3ccccc3)C2)c(O)c1,–,3.16 µM (active)
COc1cccc(N2CCN(S(=O)(=O)c3ccc4c(c3)CCCN4C(C)=O)CC2)c1,-1.44%,–
CN(C)c1ccc(NC(=O)CSc2nc(-c3ccco3)cc(C(F)(F)F)n2)cc1,2.66%,–
Cc1ccc(C)c(N2CCN(C(=O)CN3C(=O)COc4ccc(S(=O)(=O)N5CCCCCC5)cc43)CC2)c1,7.39%,–
COc1cccc(CNC(=O)C2CCC(CNS(=O)(=O)c3cccs3)CC2)c1 (configuration not stated),-0.375%,–
COc1cc2c(cc1OC)CN(CC(=O)Nc1ccc(F)cc1)CC2,-13.5%,–
COc1cccc(CNCCSc2nnnn2C)c1OCc1ccccc1Cl,16.1%,–
OC(c1ccc(Cl)cc1)c1ncc(-c2ccc(Cl)cc2)[nH]1 (configuration not stated),-18.9%,–
Cc1cc(C)c2nc3nc(C)cc(C)c3c(N)c2c1,–,25.1 µM (active)
Cc1cccc(Nc2nc(C)nc(N)c2S(=O)(=O)c2ccccc2)c1,0.325%,–
COCOCCn1cc(CN2CCS(=O)(=O)N(Cc3ccc(-c4cccc(N(C)C)c4)cc3)C(CC(C)C)C2=O)nn1 (configuration not stated),1.39%,–
